The record followed here is PubChem BioAssay AID748 (Sanford-Burnham Center for Chemical Genomics, 2007).

Hit rate of the full screen: of about 96,000 compounds, about 100 (0.1%) were called active. For the sample, actives were picked, then their nearest neighbours and some compounds at random. Results with a measured potency or affinity are listed apart. Values without a mark were called inactive.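 How the source made its calls: active means displacement above 50% at 20 µM plus a fluorescence interference ratio under 1.5; inactive means the rest.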

The target in this test is Bcl-2-like protein 10 (Homo sapiens) (UniProt Q9HD36). The test is described as follows: Bcl-B/TR3 peptide binding disruption – biochemical, fluorescence polarization, FITC-TR3 peptide, selectivity assay for Bfl-1 inhibitor project, primary screen (AID 748).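 Further: plate controls were wells without compound for no effect and wells lacking Bcl-B protein for full effect.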 The settings on record: FP displacement of FITC-TR3 peptide from Bcl-B; at 20 µM; stronger effect = higher value.
As to `Cc1ccc(NC(=O)CCn2nc(C)cc2C)c(C)c1`, the displacement was -5%. For `CCCN=C(C)c1c(-c2ccccc2)[nH]n(-c2nc3ccccc3s2)c1=O`, the displacement was -6.3%. As to `Cc1ccc(S(=O)(=O)NC2=C(N3CCN(Cc4ccccc4)CC3)C(=O)c3ccccc3C2=O)cc1`, the displacement is 12.6%. With `CCC(=O)Nc1ccc2nc(SCC(=O)N3CCCC3)sc2c1`, the displacement was 5.1%. `CCc1cc(C(=O)Cc2cnn(-c3ccccc3)c2)c(O)cc1O`: the displacement is -5.9%. Regarding `CCCn1c(=O)c2c(c3ccccc31)OC(C)C(=O)N2` (configuration not stated), the displacement was 4.5%. As for `c1ccc2c(c1)nnn2Cc1nnc2sc(-c3ccncc3)nn12`, the displacement was -19.6%. Take `COc1ccc2c(c1)c(=O)oc1c(C)c(OCC(=O)N3CCc4ccccc4C3)ccc12`: the displacement was 17.9%. On to `CCOC(=O)c1cccc(NC(=O)CSc2nc(N)cc(N)n2)c1`, for which the displacement was -1.6%. Consider `O=C(NCCN1CCCCCC1)c1ccc(CS(=O)(=O)c2ccc(Br)cc2)o1`, for which the displacement is 4.3%. With `COc1cc(C2N(c3ccccn3)C(=O)C3CCCN32)cc(OC)c1OC` (configuration not stated), the displacement was 6.8%. For `Cc1cccc(N(C)S(=O)(=O)c2ccc3c(c2)CCC(=O)N3)c1`, the displacement was -24.5%. As for `Cc1ccc(S(=O)(=O)NCCC(=O)NC2CCCC2)cc1`, the displacement was 2%. For the compound `Oc1ccc(-c2cn3c(n2)SCC3)cc1`, the displacement is -4.3%. Regarding `O=C(Nc1ccc(N2CCOCC2)cc1)Nc1ccc(Cl)c(Cl)c1`, the displacement is -11.1%. For `CCCOC(=O)Cc1n[nH]c(=O)[nH]c1=O`, the displacement is -2.4%. Turning to `CC(C(=O)OCC(=O)Nc1ncc(Cl)cc1Cl)N1C(=O)c2ccccc2C1=O` (configuration not stated), the displacement was 21.3%. To `COc1ccc(C(=O)c2coc3ccc(O)c(CN4CCCCC4)c23)cc1` belongs -2.5%; to `Cc1ccccc1C1CC(=O)NC2=C1C(=O)CCC2` (configuration not stated), -1.2%. In the case of `Cc1nnc(-c2cccc(Br)c2)c2cn(-c3ccccc3Cl)nc12`, the displacement was 7.2%. To `Cc1oc2cc3c(C(=O)N4CCCCC4)c(C)oc3cc2c1C(=O)N1CCCCC1` belongs 6.1%; to `CCS(=O)(=O)C(=C1NCCO1)S(=O)(=O)CC`, 1.6%. Consider `COc1ccc(C(CNC(=O)c2ccc(S(=O)(=O)N3CCOCC3)cc2)N2CCCCC2)cc1` (configuration not stated), for which the displacement was 0.7%.

Regarding `Cc1cc(NC(=O)COC(=O)C2CCN(S(=O)(=O)c3cccc(Cl)c3Cl)CC2)no1`, the displacement was 1.9%.

`COc1ccc(CC(=O)OCC(=O)Nc2ncc(Cl)cc2Cl)cc1OC`: the displacement is 3%. To `CCSc1nnc(NC(=O)c2cnccn2)s1` belongs 58.3% (active); to `Cc1ccc(NC(=O)CN2CC(C)SC2=NC2CCCCC2)cc1` (configuration not stated), -0.9%. To `CCn1c(SCC(=O)c2ccc(O)c(O)c2)nnc1-c1ccc(C)cc1` belongs 33%; to `COc1ccc(S(=O)(=O)N2CCCC2C(=O)Nc2ccc(C)cc2)cc1` (configuration not stated), -2%; to `CCOC(=O)c1ccc(NC(=O)CSc2nnc(CNC(=O)c3ccccc3F)o2)cc1`, 0%. On to `CCn1c(SCC(=O)OC)nc2sc3c(c2c1=O)CCC3`, for which the displacement is 46.6%.

As to `CC(C)C1Nc2ccc(S(N)(=O)=O)cc2C2C=CCC21` (configuration not stated), the displacement is 25.6%. Regarding `C=CCn1c(=O)c2ccccc2n2c(SCc3cc(=O)n4ccsc4n3)nnc12`, the displacement was 6.2%.

For `COCCn1c(SCC(=O)Nc2ccc(Cl)cn2)nc2ccccc21`, the displacement was -17%. Regarding `CCn1c2ccccc2c2nnc(SCc3cc(=O)n4ccsc4n3)nc21`, the displacement was -0.4%. On to `Cc1ccc(-c2csc(N3N=C(c4ccccc4)/C(=C\c4ccc(N(C)C)cc4)C3=O)n2)cc1`, for which the displacement was -1.8%. As for `Cc1c(N2C(=O)c3ccc4c5c(ccc(c35)C2=O)CC4)c(=O)n(-c2ccccc2)n1C`, the displacement is 112% (active). To `Cc1nn(Cc2cccc(C(=O)Nc3ccn(Cc4ccccc4)n3)c2)c(C)c1[N+](=O)[O-]` belongs 3.7%. With `CC(C)CN(C(=O)COC(=O)c1cc2ccccc2oc1=O)C1CCS(=O)(=O)C1` (configuration not stated), the displacement is -8.2%. Next, `O=[N+]([O-])c1cc(/C=N\Nc2nccs2)ccc1O`: 107% (active); `O=C(O)C1Nc2c(C(=O)N3CCOCC3)cccc2C2C=CCC12` (configuration not stated): 28.7%. As to `Cc1ccc2c(c1C)NC(C)CC2C` (configuration not stated), the displacement was -4.5%.

On to `COc1ccc(N2Cc3cccc(C(=O)N4CCOCC4)c3C2=O)cc1`, for which the displacement is 4.6%. Turning to `COc1cc(NC(=O)C2CCCCC2)c2ncccc2c1`, the displacement is -2.9%.

As to `Cc1cc(C)nc(/N=C(\N)C2=C(O)CC(C)(C)CC2=O)n1`, the displacement was -12.3%. For `CCCCOc1ccc(C(=O)Nc2ccc(N3CCN(C)CC3)cc2)cc1`, the displacement is -3.7%.

In the case of `O=C(Nc1ccc2nsnc2c1)N1CCCCCC1`, the displacement was 1.1%. For `Cc1cc(Cl)cc(Cl)c1OCC(=O)NCc1ccco1`, the displacement was -20.9%.

With `CC(=O)Nc1ccc(S(=O)(=O)n2nc(-c3ccc(C)cc3)nc2N)cc1`, the displacement was -2.3%. To `CCCC(=O)N1CCN(c2ccc(NC(=O)c3ccc(OCC)c([N+](=O)[O-])c3)cc2)CC1` belongs -1.6%; to `Cc1ccc(NS(=O)(=O)c2ccc(C(=O)N3CCN(c4ccccn4)CC3)cc2)cc1`, 3.6%; to `COC(=O)c1ccc(Oc2c(C(F)(F)F)oc3c(CN4CCN(C)CC4)c(O)ccc3c2=O)cc1`, 4.9%. As to `Cc1cc(-c2nnc(-c3cc4ccccc4oc3=O)o2)c(C)n1-c1ccccc1`, the displacement is 2.6%. As to `CCn1c(NN)nc2sc3c(c2c1=O)CCC3`, the displacement is -124%. With `CCn1c(SC)nc2c(c1=O)SC(C)C2` (configuration not stated), the displacement was -13.3%.

For the compound `CCOC(=O)C1CCCN(C/C(O)=C(\C#N)c2nc(-c3ccc(Cl)cc3)cs2)C1` (configuration not stated), the displacement is 0%.

`CCOC(=O)C1CCN(Cc2nc3ccccc3c(=O)n2-c2ccc(F)cc2)CC1`: the displacement was -6.2%. On to `CC(=O)NC12CC3CC(C1)CC(C(=O)OCC(=O)Nc1ncc(Cl)cc1Cl)(C3)C2`, for which the displacement was 40.7%. As to `Cc1ccc(S(=O)(=O)N2CCCCC2)cc1C(=O)Nc1ccc2cn[nH]c2c1`, the displacement is 5.9%.

As to `CC1(C)C(=O)Nc2ccccc2N1C(=O)COC(=O)C1CCCCC1`, the displacement was -3.4%. Next, `O=C(c1ccc(N2CCNCC2)cc1)c1cccnc1`: -3.4%; `COc1ccc(Cn2c(C)ccc2C)cc1`: -31.6%.
